Several values for one entry are separate records, joined by “and”; a condition that tells them apart may be missing. Identical values can stand only once. Among all 5,500 compounds or so, about 2,000 (36%) were called active. Inconclusive results (about 18%) are left out. Rule as the data show it: active = normalized growth mostly below about 0.91 (no sharp cut-off); inconclusive = no clear call, values can overlap the other calls; inactive = mostly above about 0.92. Some of the results follow.
Test: chemical genetic growth profiling, strain panel (AID 1159580);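 also: tested at 20 µM; growth read once vehicle control cultures reached saturation at 30 °C; 1 = growth at the plate median or of vehicle wells; lower values mean less growth of the strain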
Details: S. cerevisiae deletion strains, growth OD

Measured: normalized growth

CC(C)C(=O)Nc1ccc([N+](=O)[O-])c(C(F)(F)F)c1
inactive: locus YAL013W, strain DEP1, active compounds read low 0.995 | locus YAL021C, strain ccr4, active compounds read low 1.03 | locus YAL026C, strain drs2, active compounds read low 1.01 | locus YAL030W, strain snc1, active compounds read low 1.02 | locus YAL040C, strain CLN3, active compounds read low 0.959 | locus YBL061C, strain skt5, active compounds read low 1.02 | locus YBR009C, strain hhf1, active compounds read low 1.03 | locus YBR021W, strain FUR4, active compounds read low 0.929 | locus YBR023C, strain chs3, active compounds read low 1.03 | locus YBR171W, strain sec66, active compounds read low 1.04 | locus YBR229C, strain ROT2, active compounds read low 0.99 | locus YBR231C, strain swc5, active compounds read low 0.994 | locus YBR279W, strain paf1, active compounds read low 1.02 | locus YCL011C, strain gbp2, active compounds read low 1.02 | locus YCL016C, strain dcc1, active compounds read low 1.01 | locus YCL029C, strain bik1, active compounds read low 0.99 | locus YCL061C, strain MRC1 (second series), active compounds read low 0.999 | locus YCL069W, strain vba3, active compounds read low 1.02 | locus YCR088W, strain abp1, active compounds read low 1.01 | locus YDL005C, strain med2, active compounds read low 1.03 | locus YDL035C, strain GPR1, active compounds read low 0.993 | locus YDL040C, strain nat1, active compounds read low 1.02 | locus YDL074C, strain BRE1, active compounds read low 0.946 | locus YDL101C, strain DUN1, active compounds read low 0.993 | locus YDL134C, strain PPH21, active compounds read low 0.991 | locus YDL185W, strain tfp1, active compounds read low 0.98 | locus YDL192W, strain arf1, active compounds read low 0.977 | locus YDR001C, strain nth1, active compounds read low 1.02 | locus YDR069C, strain doa4, active compounds read low 1.02 | locus YDR101C, strain arx1, active compounds read low 0.969 | locus YDR137W, strain rgp1, active compounds read low 0.983 | locus YDR150W, strain NUM1, active compounds read low 0.994 and 0.998 | locus YDR159W, strain sac3, active compounds read low 1.03 | locus YDR162C, strain NBP2, active compounds read low 0.982 | locus YDR195W, strain ref2 1.07 | locus YDR297W, strain sur2, active compounds read low 1.01 | locus YDR318W, strain mcm21, active compounds read low 0.964 | locus YDR334W, strain swr1, active compounds read low 1.01 | locus YDR335W, strain msn5, active compounds read low 1.03 | locus YDR363W, strain ESC2, active compounds read low 1.05 | locus YDR388W, active compounds read low 0.961 | locus YDR392W, strain spt3, active compounds read low 0.999 | locus YDR502C, strain sam2, active compounds read low 0.96 | locus YEL003W, strain gim4, active compounds read low 1.02 | locus YEL037C, strain rad23, active compounds read low 1.02 | locus YEL061C, strain CIN8 (second series), active compounds read low 1.01 | locus YEL061C, strain CIN8, active compounds read low 0.993 | locus YER002W, strain NOP16, active compounds read low 0.972 | locus YER015W, strain faa2, active compounds read low 1.02 | locus YER016W, strain bim1, active compounds read low 1.01 | locus YER110C, active compounds read low 0.979 | locus YER111C, strain swi4, active compounds read low 1.03 | locus YER155C, strain BEM2 (second series), active compounds read low 0.993 | locus YER155C, strain BEM2, active compounds read low 0.985 | locus YER167W, strain BCK2, active compounds read low 0.969 | locus YFR010W, strain ubp6, active compounds read low 1.04 | locus YGL078C, strain dbp3, active compounds read low 0.984 | locus YGL086W, strain mad1, active compounds read low 0.984 | locus YGL167C, strain pmr1, active compounds read low 1.03 | locus YGL173C, strain kem1, active compounds read low 1.03 | locus YGL227W, strain vid30, active compounds read low 1.03 | locus YGL240W, strain doc1, active compounds read low 1.01 | locus YGL248W, strain PDE1, active compounds read low 0.988 | locus YGL253W, strain hxk2, active compounds read low 1.02 | locus YGR078C, strain PAC10, active compounds read low 0.992 and 0.982 | locus YGR135W, strain pre9, active compounds read low 0.968 | locus YGR229C, strain SMI1, active compounds read low 0.978 | locus YGR252W, strain gcn5, active compounds read low 0.916 | locus YHR013C, strain ard1, active compounds read low 0.995 | locus YHR027C, strain rpn1, active compounds read low 1.04 | locus YHR030C, strain SLT2, active compounds read low 0.994 and 0.977 | locus YHR079C, strain IRE1 (second series), active compounds read low 0.975 | locus YHR079C, strain IRE1, active compounds read low 0.964 | locus YHR094C, strain hxt1, active compounds read low 0.98 | locus YHR129C, strain ARP1, active compounds read low 0.981 | locus YHR142W, strain chs7, active compounds read low 1.03 | locus YHR200W, strain rpn10, active compounds read low 0.963 | locus YIL066C, strain RNR3, active compounds read low 0.986 | locus YIL073C, strain SPO22, active compounds read low 0.98 | locus YIL125W, strain kgd1, active compounds read low 0.983 | locus YIR030C, strain dcg1, active compounds read low 0.973 | locus YJL092W, strain hpr5, active compounds read low 1.03 | locus YJL095W, strain BCK1 (second series), active compounds read low 1.01 | locus YJL095W, strain BCK1, active compounds read low 0.958 and 0.976 | locus YJL115W, strain asf1, active compounds read low 1.03 | locus YJL129C, strain trk1, active compounds read low 1.04 | locus YJL134W, strain LCB3, active compounds read low 0.986 | locus YJL154C, strain vps35, active compounds read low 1.02 | locus YJL164C, strain tpk1, active compounds read low 1.02 | locus YJL166W, strain qcr8, active compounds read low 1.02 | locus YJL168C, strain set2, active compounds read low 0.977 | locus YJL187C, strain SWE1 (second series), active compounds read low 0.988 | locus YJR043C, strain POL32, active compounds read low 0.967 | locus YJR066W, strain TOR1, active compounds read low 0.92 | locus YJR075W, strain HOC1, active compounds read low 0.98

From PubChem BioAssay AID1159580 (chemical genetic matrix, 2015)
